Most compounds without a hit are left out; they make up all but 32% or so of the library.
CYP2C9 act: CYP2C9 (human) activation; activation factor at 5 µM; recombinant CYP2C9, luciferin-H conversion, luminescence; hits give high values; factor 1 = untreated enzyme, 0 = blocked; 96,000 tested, 1.4% active;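 active means activation factor of 2 or more for CYP2C9 at a 5 µM dose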
PostGolgi ctrl: inhibits growth of the yeast control strain | AID 738 | 98,000 tested, 5% active | inhibition, % at 10 µM | efflux-deficient yeast background strain, growth absorbance A615, 16 h
PostGolgi yeast: growth inhibition of a yeast mutant, post-Golgi transport screen | inhibition, % at 10 µM | 98,000 tested, 0.9% active | post-Golgi transport phenotypic cell assay;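 further: yeast cells grown in 1536-well plates; yeast grown about 18 h at 30C before absorbance read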
CYP2C19 inh: inhibitors of human CYP2C19; CYP2C19 Supersomes, luciferin-H EGE luminescence, 30 min; inhibition, % at 5 µM; 96,000 tested, 21% active; AID 778;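 active means CYP2C19 inhibition above a set limit at 5 µM in the primary screen, cut at about 50% in these data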
Target sequence (P33261 whole entry, looked up): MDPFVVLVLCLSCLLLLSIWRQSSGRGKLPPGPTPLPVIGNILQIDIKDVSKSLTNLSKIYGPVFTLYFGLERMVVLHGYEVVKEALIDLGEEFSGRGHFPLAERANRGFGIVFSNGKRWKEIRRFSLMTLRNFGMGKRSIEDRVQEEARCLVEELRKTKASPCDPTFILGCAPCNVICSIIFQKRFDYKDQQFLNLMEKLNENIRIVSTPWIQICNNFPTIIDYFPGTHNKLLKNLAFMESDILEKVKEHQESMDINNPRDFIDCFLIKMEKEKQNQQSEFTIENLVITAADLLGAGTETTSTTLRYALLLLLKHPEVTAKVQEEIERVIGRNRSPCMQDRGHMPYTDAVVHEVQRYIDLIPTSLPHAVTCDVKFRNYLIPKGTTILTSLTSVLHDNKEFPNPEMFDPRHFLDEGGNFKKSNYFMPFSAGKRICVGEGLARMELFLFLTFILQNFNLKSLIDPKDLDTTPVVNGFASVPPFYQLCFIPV
CYP2C19 act: cytochrome P450 2C19 (human) activation | recombinant CYP2C19, luciferin-H EGE luminescence; hits give high values; 0 = fully inhibited enzyme, 1 = untreated enzyme | activation factor at 5 µM | 96,000 tested, under 10 active;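 active means activation factor of at least 2 at 5 µM in the primary screen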
CYP2C9 inhib: blocks human cytochrome P450 2C9; P11712; CYP2C9 Supersomes, luciferin-H conversion, luminescence; inhibition, % at 5 µM; 96,000 tested, 20% active;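 active means blocking of liver enzyme CYP2C9 beyond about 50% at 5 µM, limit read from the data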
Of the large screens only hits and unclear results are named; the others gave an inactive call. Unless noted, no stated cut-off is given here; in the data, active means inhibition above about 30%; inactive means the rest.

Cc1nn(Cc2ccccc2)c(C)c1NC(=O)CSc1nc(C2CC2)nc2c1cnn2-c1ccccc1	CYP2C9 inhib 64.1
COCCSc1nnc(-c2cccc(C#N)c2)n1C	none
O=C(c1ccccn1)N(Cc1ccco1)C1(C(=O)NC2CCCC2)CCCCC1	none
CCN(CC)S(=O)(=O)c1ccc(OC(C)C)nc1	CYP2C19 inh 79
N#Cc1nc(-c2cccs2)oc1NCc1ccc2c(c1)OCO2	CYP2C19 inh 54.2, CYP2C9 inhib 93.8
Clc1ccc(CSc2nnc(-c3cccnc3)n2Cc2ccco2)c(Cl)c1	CYP2C19 inh 75.4, CYP2C9 inhib 62.1
O=C(c1ccccc1)N1CCN(C(=O)N2CCOCC2)CC1	none
CC1CCCC(NC(=O)c2ccc(CNc3c(N4CCCC4)c(=O)c3=O)cc2)C1C (stereo not given)	none
COc1cccc(/C=C/C(=O)c2ccc[nH]2)c1	CYP2C19 inh 70
CC(C)(C)c1ccc(/C([O-])=C(/C(=S)NCc2ccco2)[n+]2ccccc2)cc1	none
COc1ccc(-c2nnc(SCc3csc(N)n3)n2C)cc1	none
CCCC(=O)Nc1nc(-c2ccc3c(c2)OCCO3)cs1	CYP2C9 inhib 85.6
COc1ccc(/C(O)=C2/C(=O)C(=O)N(CCN(C)C)C2c2ccc(F)cc2)cc1Cl (stereo not given)	none
CCOc1ccccc1NC(=O)CSc1nccn1-c1ccccc1	CYP2C9 act 2.4, CYP2C19 inh 67
O=C(c1ccc2ncsc2c1)N1CCN(c2ccc(O)cc2)CC1	none
CCN(CCCNC(=O)C1CCN(S(=O)(=O)c2c(C)[nH]c(=O)[nH]c2=O)CC1)c1cccc(C)c1	CYP2C19 inh 53.5
Cc1cc(Br)ccc1NC(=O)CN1C(=O)CCC1=O	none
CC(Sc1n[nH]c(N)n1)c1nc2scc(-c3cccs3)c2c(=O)[nH]1 (stereo not given)	CYP2C9 inhib 58.6
Cc1nn(-c2ccccc2)c2sc(C(=O)NC3CCCCC3)cc12	CYP2C9 inhib 70
CCOc1[nH]n(-c2ccccc2)c(=O)c1C=Nc1ccc(Cl)cc1	none
COc1ccc(CNc2nc3nc(C)c(Cl)c(=O)n3[nH]2)cc1OC	CYP2C9 inhib 75.6
Cc1cc2c(s1)c1cnn(Cc3ccccc3F)c(=O)c1n2C	CYP2C19 inh 51.1
S=C1N(c2ccccc2)C(c2ccc(Cl)cc2)N2CCCN12 (stereo not given)	CYP2C19 inh 63
CCOc1cc(CNCCO)cc(Br)c1OCc1ccc(Cl)cc1	CYP2C19 inh 78
Cc1cccc(-n2nnnc2SCC(=O)NCCN2C(=O)CSC2=O)c1	CYP2C19 inh 77
Cn1c(CN2CCCCC2)c(C#N)c2ccccc21	CYP2C19 inh 98
CSc1nsc(SCC(=O)Nc2ccc3c(c2)OCCO3)n1	CYP2C19 inh 88, CYP2C9 inhib 82
N/C(=N\OC(=O)c1ccc(Cl)cc1)c1cccnc1	none
CCOC(=O)c1cnc(SCC(=O)Nc2ccc(N3CCOCC3)cc2)nc1N	none
Cc1nnc2c3cnn(-c4ccc(Cl)cc4)c3ncn12	none (no result: PostGolgi ctrl, PostGolgi yeast)
CC(Sc1nc(-c2ccccc2)nc2c1COC(C)(C)C2)C(=O)N1CCOCC1 (stereo not given)	none
O=C(Nc1ccc(N2CCN(C(=O)c3ccccc3)CC2)c(Cl)c1)c1ccc(Br)o1	CYP2C9 inhib 51
Cc1ccc(-c2noc(CCC(=O)N3CCN(c4cccc(C(F)(F)F)c4)CC3)n2)cc1	CYP2C19 inh 76.7, CYP2C9 inhib 92.8
CSc1ccccc1C(=O)NCCSC(C)(C)C	none
COc1ccccc1Nc1nc(-c2sc(NC(=O)CC(C)C)nc2C)cs1	CYP2C9 inhib 54.0
CN(C(=O)c1cccnc1)c1nnc(-c2cccnc2)s1	none
COc1cccc(CNC(=O)C2(C)Oc3ccccc3NC2=O)c1 (stereo not given)	CYP2C19 inh 72, CYP2C9 inhib 92
Cc1ccc(C(=O)Nc2onc(C)c2C#N)cc1	CYP2C9 inhib 58
COC(=O)c1cccc(NC(=O)CSc2nc3cccnc3n2C)c1	CYP2C19 inh 68, CYP2C9 inhib 59
Cc1cccc(NC(=O)Cn2cnc3c(cnn3-c3ccc(F)cc3)c2=O)c1C	PostGolgi ctrl 46.0
CCOC(=O)C1=C(C)Nc2ncnn2C1c1ccccc1F (stereo not given)	none
CCN(CC)S(=O)(=O)c1ccc(NC(=O)CSc2cccc[n+]2[O-])cc1	none
O=C(NC1CCCCC1)c1ccc(S(=O)(=O)N2CCCCC2)cc1	none (no result: CYP2C9 act, CYP2C19 inh, CYP2C19 act, CYP2C9 inhib)
Cc1ccn2c(C(=O)CSc3ccc(Cl)cc3)c(C)nc2c1	none
C=CCNC(=O)C1CC(=O)N(c2ccc(C)cc2)C1 (stereo not given)	none

Screens: PubChem, several laboratories
